Measurements: the supplement of paper PMC12282887
± gives the standard deviation of the averaged measurements.

What was measured:
Assay in all cases: promoter activity interaction Z-score (Lux/OD deviation from empty-vector control); higher = stronger promoter induction by the compound
[1] = system: E. coli BW25113 acrABp lux reporter
Summary of the method: (§1)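 Low-copy luxCDABE promoter reporters were carried by E. coli BW25113, either wild type or lacking one of three genes, grown in 40 µl LB Lennox in 384-well plates at 37°C. Each compound was run at four 1:2 dilutions in biological duplicates, with OD600 and luminescence read every 30 min for 12 h. Integration used 0–8 h for wild type and 1–9 h for deletion strains, and wells under 10% of the median growth value were removed. Luminescence normalised to growth was fitted against a control, and the Z-transformed residual is the score.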

[2] = system: E. coli BW25113 marRABp lux reporter
Summary of the method: as §1

[3] = system: E. coli BW25113 micFp lux reporter
Summary of the method: as §1

[4] = system: E. coli BW25113 ompFp lux reporter
Summary of the method: as §1

[5] = system: E. coli BW25113 robp lux reporter
Summary of the method: as §1

[6] = system: E. coli BW25113 soxSp lux reporter
Summary of the method: as §1

[7] = system: E. coli BW25113 tolCp lux reporter
Summary of the method: as §1

[8] = 19 µg/ml, genetic background: wild type
[9] = 19 µg/ml, genetic background: ΔmarA
[10] = 19 µg/ml, genetic background: Δrob
[11] = 19 µg/ml, genetic background: ΔsoxS
[12] = 38 µg/ml, genetic background: wild type
[13] = 38 µg/ml, genetic background: ΔmarA
[14] = 38 µg/ml, genetic background: Δrob
[15] = 38 µg/ml, genetic background: ΔsoxS
[16] = 76.1 µg/ml, genetic background: wild type
[17] = 76.1 µg/ml, genetic background: ΔmarA
[18] = 76.1 µg/ml, genetic background: Δrob
[19] = 76.1 µg/ml, genetic background: ΔsoxS
[20] = 152.1 µg/ml, genetic background: wild type
[21] = 152.1 µg/ml, genetic background: ΔmarA
[22] = 152.1 µg/ml, genetic background: Δrob
[23] = 152.1 µg/ml, genetic background: ΔsoxS

COc1cc(C=O)ccc1O [Vanillin]
promoter activity interaction Z-score [1, 8]: -0.0924 ± 0.22 | promoter activity interaction Z-score [1, 9]: -1.01 ± 0.36 | promoter activity interaction Z-score [1, 10]: -0.237 ± 0.036 | promoter activity interaction Z-score [1, 11]: -0.38 ± 0.04 | promoter activity interaction Z-score [1, 12]: -0.3 ± 0.17 | promoter activity interaction Z-score [1, 13]: 0.134 ± 0.85 | promoter activity interaction Z-score [1, 14]: -0.312 ± 0.14 | promoter activity interaction Z-score [1, 15]: -0.79 ± 0.35 | promoter activity interaction Z-score [1, 16]: -0.108 ± 0.02 | promoter activity interaction Z-score [1, 17]: -0.501 ± 0.51 | promoter activity interaction Z-score [1, 18]: -0.406 ± 0.017 | promoter activity interaction Z-score [1, 19]: -0.409 ± 0.11 | promoter activity interaction Z-score [1, 20]: 0.0819 ± 0.4 | promoter activity interaction Z-score [1, 21]: -0.204 ± 0.85 | promoter activity interaction Z-score [1, 22]: -0.28 ± 0.056 | promoter activity interaction Z-score [1, 23]: -0.339 ± 0.24 | promoter activity interaction Z-score [2, 8]: -0.156 ± 0.018 | promoter activity interaction Z-score [2, 9]: -0.451 ± 0.34 | promoter activity interaction Z-score [2, 10]: 0.0366 ± 0.23 | promoter activity interaction Z-score [2, 11]: -0.21 ± 0.21 | promoter activity interaction Z-score [2, 12]: 0.304 ± 0.065 | promoter activity interaction Z-score [2, 13]: 0.0122 ± 0.2 | promoter activity interaction Z-score [2, 14]: 0.119 ± 0.4 | promoter activity interaction Z-score [2, 15]: -0.0492 ± 0.056 | promoter activity interaction Z-score [2, 16]: 0.913 ± 0.07 | promoter activity interaction Z-score [2, 17]: 0.599 ± 0.31 | promoter activity interaction Z-score [2, 18]: 0.595 ± 0.066 | promoter activity interaction Z-score [2, 19]: 0.224 ± 0.12 | promoter activity interaction Z-score [2, 20]: 1.28 ± 0.41 | promoter activity interaction Z-score [2, 21]: 1.702 ± 0.0098 | promoter activity interaction Z-score [2, 22]: 1.077 ± 0.0082 | promoter activity interaction Z-score [2, 23]: 0.812 ± 0.084 | promoter activity interaction Z-score [3, 8]: 0.414 ± 0.3 | promoter activity interaction Z-score [3, 9]: 0.0708 ± 0.21 | promoter activity interaction Z-score [3, 10]: 0.348 ± 0.34 | promoter activity interaction Z-score [3, 11]: 0.261 ± 0.29 | promoter activity interaction Z-score [3, 12]: 0.827 ± 0.47 | promoter activity interaction Z-score [3, 13]: 0.117 ± 0.12 | promoter activity interaction Z-score [3, 14]: 0.608 ± 0.26 | promoter activity interaction Z-score [3, 15]: 0.255 ± 0.57 | promoter activity interaction Z-score [3, 16]: 1.55 ± 0.57 | promoter activity interaction Z-score [3, 17]: 0.0617 ± 0.059 | promoter activity interaction Z-score [3, 18]: 0.54 ± 0.19 | promoter activity interaction Z-score [3, 19]: 0.822 ± 0.14 | promoter activity interaction Z-score [3, 20]: 1.67 ± 0.3 | promoter activity interaction Z-score [3, 21]: 0.484 ± 0.14 | promoter activity interaction Z-score [3, 22]: 1.27 ± 0.44 | promoter activity interaction Z-score [3, 23]: 1.36 ± 0.11 | promoter activity interaction Z-score [4, 8]: -0.994 ± 0.24 | promoter activity interaction Z-score [4, 9]: -1.33 ± 0.62 | promoter activity interaction Z-score [4, 10]: -1.05 ± 0.28 | promoter activity interaction Z-score [4, 11]: -0.69 ± 0.026 | promoter activity interaction Z-score [4, 12]: -0.89 ± 0.22 | promoter activity interaction Z-score [4, 13]: -1.03 ± 0.49 | promoter activity interaction Z-score [4, 14]: -0.857 ± 0.061 | promoter activity interaction Z-score [4, 15]: -0.75 ± 0.044 | promoter activity interaction Z-score [4, 16]: -0.551 ± 0.35 | promoter activity interaction Z-score [4, 17]: -1.2 ± 0.46 | promoter activity interaction Z-score [4, 18]: -0.873 ± 0.084 | promoter activity interaction Z-score [4, 19]: -0.372 ± 0.057 | promoter activity interaction Z-score [4, 20]: -0.504 ± 0.27 | promoter activity interaction Z-score [4, 21]: -0.917 ± 0.56 | promoter activity interaction Z-score [4, 22]: -0.507 ± 0.057 | promoter activity interaction Z-score [4, 23]: 0.0107 ± 0.52 | promoter activity interaction Z-score [5, 8]: -0.0267 ± 0.12 | promoter activity interaction Z-score [5, 9]: -0.748 ± 0.21 | promoter activity interaction Z-score [5, 10]: -0.428 ± 0.024 | promoter activity interaction Z-score [5, 11]: -0.184 ± 0.93 | promoter activity interaction Z-score [5, 12]: -0.354 ± 0.066 | promoter activity interaction Z-score [5, 13]: 0.11 ± 0.23 | promoter activity interaction Z-score [5, 14]: -0.287 ± 0.54 | promoter activity interaction Z-score [5, 15]: -0.138 ± 0.42 | promoter activity interaction Z-score [5, 16]: -0.265 ± 0.18 | promoter activity interaction Z-score [5, 17]: -0.307 ± 0.11 | promoter activity interaction Z-score [5, 18]: -0.399 ± 0.16 | promoter activity interaction Z-score [5, 19]: -0.0986 ± 0.36 | promoter activity interaction Z-score [5, 20]: 0.841 ± 1.6 | promoter activity interaction Z-score [5, 21]: 0.111 ± 0.07 | promoter activity interaction Z-score [5, 22]: -0.463 ± 0.3 | promoter activity interaction Z-score [5, 23]: 0.223 ± 0.32 | promoter activity interaction Z-score [6, 8]: -0.29 ± 0.1 | promoter activity interaction Z-score [6, 9]: -0.185 ± 0.056 | promoter activity interaction Z-score [6, 10]: 0.0115 ± 0.23 | promoter activity interaction Z-score [6, 11]: -0.409 ± 0.11 | promoter activity interaction Z-score [6, 12]: -0.279 ± 0.037 | promoter activity interaction Z-score [6, 13]: -0.201 ± 0.018 | promoter activity interaction Z-score [6, 14]: 0.0294 ± 0.17 | promoter activity interaction Z-score [6, 15]: -0.314 ± 0.082 | promoter activity interaction Z-score [6, 16]: -0.117 ± 0.062 | promoter activity interaction Z-score [6, 17]: -0.32 ± 0.06 | promoter activity interaction Z-score [6, 18]: -0.186 ± 0.072 | promoter activity interaction Z-score [6, 19]: -0.321 ± 0.11 | promoter activity interaction Z-score [6, 20]: -0.196 ± 0.03 | promoter activity interaction Z-score [6, 21]: -0.205 ± 0.12 | promoter activity interaction Z-score [6, 22]: -0.225 ± 0.11 | promoter activity interaction Z-score [6, 23]: -0.367 ± 0.18 | promoter activity interaction Z-score [7, 8]: 0.0479 ± 0.73 | promoter activity interaction Z-score [7, 9]: -0.119 ± 0.31 | promoter activity interaction Z-score [7, 10]: 0.58 ± 0.34 | promoter activity interaction Z-score [7, 11]: 0.597 ± 0.78 | promoter activity interaction Z-score [7, 12]: 0.657 ± 0.53 | promoter activity interaction Z-score [7, 13]: 0.25 ± 0.54 | promoter activity interaction Z-score [7, 14]: 0.749 ± 0.62 | promoter activity interaction Z-score [7, 15]: -0.627 ± 0.44 | promoter activity interaction Z-score [7, 16]: 0.993 ± 0.047 | promoter activity interaction Z-score [7, 17]: -0.352 ± 0.71 | promoter activity interaction Z-score [7, 18]: -0.533 ± 0.45 | promoter activity interaction Z-score [7, 19]: 0.305 ± 0.97 | promoter activity interaction Z-score [7, 20]: -0.199 ± 0.18 | promoter activity interaction Z-score [7, 21]: -0.469 ± 1 | promoter activity interaction Z-score [7, 22]: 0.503 ± 0.78 | promoter activity interaction Z-score [7, 23]: 1.07 ± 1.8
